In the library only some 10% were active in any assay of this set; here they are far more common.
PNC inhibitor: inhibitors of perinucleolar compartment assembly; PC3M PTB-GFP, PNC prevalence imaging, 16 h; active compounds read low; activity change (PNC), negative = inhibition, % at 10 µM; 140,000 tested, 3.1% active; AID 2417;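 active = readout at or below -70, meaning at least 70% loss of cells showing the perinucleolar compartment, a nuclear body marking cancer cells; inconclusive = readout between -30 and a set limit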
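Compounds are pinned in duplicate onto adhered PC3M cells stably expressing GFP-tagged PTB and incubated 16 h at 37 C. Cells are then fixed, nuclei stained with Hoechst, and PNC-positive cells counted.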
HPGD inh: blocks human HPGD enzyme activity; P15428; purified HPGD, NADH fluorescence kinetic, PGE2 substrate; Potency, µM, usual class: inhibitors; 150,000 tested, 4.3% active
Target sequence (P15428 whole entry, looked up): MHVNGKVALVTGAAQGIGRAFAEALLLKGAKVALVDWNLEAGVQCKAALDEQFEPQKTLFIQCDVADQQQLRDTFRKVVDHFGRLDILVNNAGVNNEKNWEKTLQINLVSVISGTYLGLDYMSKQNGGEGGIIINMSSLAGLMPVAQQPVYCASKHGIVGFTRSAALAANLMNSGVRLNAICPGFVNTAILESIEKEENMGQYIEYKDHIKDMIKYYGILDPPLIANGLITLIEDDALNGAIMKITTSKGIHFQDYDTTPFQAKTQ
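NADH formation kinetics: reaction with 30 uM PGE2 and 1 mM NAD+ (final), 20 nM enzyme, Tris-HCl pH 8 with Tween 20, after 15 min compound preincubation at room temperature. Fluorescence change, last versus first of five reads.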
LMNA splice mod: modulators of lamin A splicing; HeLa LMNA splicing GFP/RFP minigene ratio, 48 h; Potency, µM (top dose mostly 46.1 µM), usual class: inhibitors; AID 1487; 200,000 tested, 0.01% active; active = well fitted inhibition curve with a large enough effect in the signal ratio, with a control signal flat, not every such curve was filed as active; inconclusive = small, poorly fitted or top-dose-only effect, or effect the other way, or a change in a side signal; the % refers to the signal ratio
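S3 HeLa cells stably expressing lamin A-EGFP splicing minigene plus DsRed2, 600 cells/well, 48 h compound exposure at 37C. Laser-scanning cytometry; analysed as GFP (500-530 nm)/RFP (575-640 nm) total intensity ratio; 0.5% DMSO vehicle.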
ALDH1A1 inh: inhibitors of human aldehyde dehydrogenase 1A1. P00352. Purified ALDH1A1, NADH fluorescence, propionaldehyde substrate. Potency, µM (series often up to 75.3 µM), most hits filed as inhibitors. 220,000 tested, 7.3% active
ALOX12 inhib: 12-hLO (ALOX12) enzyme inhibition. P18054. purified 12-hLO, xylenol orange hydroperoxide absorbance. Potency, µM (top dose mostly 57.1 µM), most hits filed as inhibitors. 150,000 tested, 0.12% active. AID 1452; active = well fitted inhibition curve with a large enough effect; inconclusive = small, poorly fitted or top-dose-only effect; note: nearly all actives have a fitted effect of over 55% in size
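Purified human 12hLO (150 nM), preincubated 15 min with compound, then 40 uM arachidonic acid for 30 min, room temperature, Hepes pH 7.0 with 0.01% Triton X-100. Hydroperoxide detected by ferrous iron/xylenol orange; 573/405 nm absorbance ratio gives reaction progress.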
A number is an active result; 0 = inactive; ? = inconclusive; - = no result shown; [ ] = another dose, or the depositor's remark. Unless noted, calls come from the whole dose curve; as a rule, active = well fitted inhibition curve with a large enough effect (not every such curve was filed as active); inconclusive = small, poorly fitted or top-dose-only effect, or another doubt; inactive = no such curve, though single readings can be large or run the other way.

SMILES | PNC inhibitor | HPGD inh | LMNA splice mod | ALDH1A1 inh | ALOX12 inhib
CCOC(=O)c1c(C)nc(C)c(C(=O)OCC)c1-c1ccccc1 | 0 | ? | ? | ? | 0
CC(C)(C)c1ccc(C(=O)NC(=S)NCC2CCCO2)cc1 (configuration not stated) | 0 | - | ? | ? | ?
Cc1cc(C)c(C)c(S(=O)(=O)NCC(=O)N2CCCC2)c1C | ? | 0 | 0 | 0 | 0
CCOc1cc(/C=C2\C(=O)ON=C2C)ccc1OCc1ccccc1 | 0 | 7.08µM | 0 | 3.55µM | 0
Cc1ccnc(N=Cc2nc(-c3ccccc3Br)oc2O)c1 | - | - | - | 4µM | -
Nc1c(C(=O)NCC2CCCO2)sc2nc3c(c(-c4ccco4)c12)CC/C3=C\c1ccco1 (configuration not stated) | ? | 20µM | 0 | ? | 0
c1ccc2sc(SSc3nc4ccccc4s3)nc2c1 | - | 10µM | - | 0.25µM | 0
CCC(O)OC(O)CC (configuration not stated) | - | 0 | - | 0 | 0
COc1ccccc1CNc1ncnc2c1c(-c1ccccc1)cn2-c1ccc(Br)cc1 | - | - | 0 | - | -
CCOC(=O)C1=C(c2cccc(F)c2)NC(=S)NC1C (configuration not stated) | 0 | 0 | ? | 1.58µM | 0
Cc1ccc(CNC(=O)CCCc2nc3ccccc3s2)cc1 | 0 | ? | 0 | ? | 0
COc1ccc2c(c1)-c1nc(/N=C/c3ccccc3O)sc1CC2 | 0 | 0 | 0 | 28µM | 0
CN(C)c1ccc(CNC(=O)c2ccc3nc(CCc4ccccc4)oc3c2)cc1 | - | - | 0 | - | -
COc1cc(/C=C(\C#N)C(=O)NCC2CCCO2)ccc1OCC(N)=O (configuration not stated) | - | - | 0 | 0 | -
COc1ccc(C(=O)NCC(c2ccco2)S(=O)(=O)c2cccs2)cc1 (configuration not stated) | - | - | 0 | - | -
O=C(Nc1ccc(OCc2cc(=O)n3ccccc3n2)cc1)c1ccccc1Cl | - | - | 0 | - | -
CC(=O)N1CCC[C@H]1C(=O)O | - | - | 0 | 0 | -
Nc1nc(Nc2ccccc2)nc2c1ncn2[C@@H]1O[C@@H](CO)[C@H](O)[C@@H]1O | - | - | - | - | 0
Cc1ccc(C)c(N2CCN(C(=O)c3ccc(CSc4nc5ccncc5[nH]4)cc3)CC2)c1 | 0 | 0 | ? | ? | 0
Cc1nc2ccc(Cl)cn2c1C(=O)NN | - | - | 0 | 2µM | -
Cc1onc(-c2ccccc2Cl)c1C(=O)O/N=C(\N)c1ccc([N+](=O)[O-])o1 | - | - | - | 13µM | -
CC1=NN(c2ccccc2)C(=O)/C1=C/c1c(O)n(-c2ccc(F)cc2)[nH]c1=O | 0 | 0 | 0 | 20µM | 0
CCN(CC)CCNc1nc2c(c(=O)[nH]c(=O)n2C)n1CC(O)COc1ccc(Cl)cc1Cl (configuration not stated) | -84 | 0 | 0 | 0 | 0
NNC(=O)c1cc2c(s1)CCCCCC2 | 0 | 0 | 0 | 0.35µM | 0
CC(NC(=O)C(=O)Nc1c2c(nn1-c1ccc(F)cc1)CSC2)c1ccccc1 (configuration not stated) | - | - | 0 | - | -
SMILES | PNC inhibitor | HPGD inh | LMNA splice mod | ALDH1A1 inh | ALOX12 inhib
CN(C)C(=O)c1ccc(-c2cncnc2NCCc2cnc[nH]2)cc1 | - | - | 0 | 0 | -
CCn1c(SCC(=O)c2ccc3c(c2)OCCO3)nnc1-c1ccco1 | -86 | ? | 0 | ? | 0
COc1cc(OC)cc(C(=O)Nn2cc(C(=O)Nc3c(F)cccc3F)c3ccccc3c2=O)c1 | -113.4 | 0 | ? | 0 | 0
COc1ccc(S(=O)(=O)Nc2cc(C(=O)NC(C)C)ccc2N2CCOCC2)cc1 | 0 | 0 | ? | 0.79µM | 0
O=C(CCN1C(=O)c2ccccc2C1=O)NC(=S)Nc1ccccc1Cl | 0 | 0 | 0 | 22µM | 0
CC(/C=N/n1c(COc2ccccc2)n[nH]c1=S)=C\c1ccccc1 | 0 | 5.6µM | ? | ? | ?
Cc1cc(C)c2nc(-c3ccccn3)cc(C(=O)Nc3cc(C)on3)c2c1 | -86 | ? | 0 | ? | 0
O=C(CN1CCN(CCO)CC1)Nc1ccccc1 | -100 | 0 | 0 | ? | 0
O=C(CSc1nnc(SCc2cccc3ccccc23)s1)c1ccc2c(c1)OCO2 | 0 | ? | 0 | 0.398µM | 0
N#CC1=C(N)OC2=C(CN(Cc3ccccc3)C/C2=C\c2cccnc2)C1c1cccnc1 (configuration not stated) | 0 | 0 | 0 | 1.3µM | 0
Cc1ccc(S(=O)(=O)NC(=O)NCc2ccccn2)cc1 | 0 | 0 | 0 | 0 | 0
O=C(CC(=O)c1cc(Cl)ccc1O)c1ccccc1 | ? | 25µM | ? | 0 | 0
O=C(c1ccc(COc2ccccc2[N+](=O)[O-])o1)N1CCCCC1 | 0 | 22µM | ? | ? | 0
COc1ccc(NS(=O)(=O)c2ccc3oc(SC4CCOC4=O)nc3c2)cc1 (configuration not stated) | 0 | 32µM | ? | 0.56µM | 0
Cc1nc(SCC(=O)O)c(C#N)c(C)c1CC(=O)c1ccccc1 | - | - | - | 0 | -
COc1ccccc1C(=O)NC(=S)Nc1ccc(N2CCCC2)cc1 | 0 | 0 | 0 | 0 | 0
COc1ccc(N2C(=O)CS(=O)(=O)C23C(=O)N(Cc2ccc(F)cc2)c2ccc(C)cc23)cc1 (configuration not stated) | - | - | 0 | - | -
CCOc1ccc(-n2cnnn2)cc1S(=O)(=O)Nc1c(C)cccc1C | ? | 14µM | 0 | 0 | 0
O=c1c2ccccc2n2cnnc2n1-c1ccccc1 | 0 | 0 | 0 | 0 | 0
CCCCC#Cc1ccccc1CC(=O)Nc1ccccc1 | -119 | 0 | ? | 0 | 0
COc1cc(CN2CCCCC2)cc2cc(C(=O)O)c(=O)oc12 | - | 0 | - | 0[13.5 µM] | 0[11.4 µM]
CC(NC(=O)C1CCCC1)C1CC2CCC1C2 (configuration not stated) | 0 | 28µM | ? | 0 | 0
Cc1ccc(Nc2cc(C(=O)NC3CCCC3)c3ccccc3n2)cc1C | - | - | 0 | - | -
COc1ccc(CNC(=O)C(c2ccc(C)o2)N(C(=O)c2csnn2)c2ccc(C(C)C)cc2)cc1 (configuration not stated) | 0 | 0 | 0 | 2µM | 0
Cc1ccc(SCCNC(=S)Nc2ccc(C)c(C)c2)cc1 | 0 | 0 | ? | ? | 25µM
Cc1cccc(C(=O)NCC(=O)OCc2cc(=O)n3nc(C4CCCCC4)sc3n2)c1 | - | - | 0 | - | -
COc1ccc(C(=O)c2cc([N+](=O)[O-])ccc2N2CCOCC2)cc1 | -84 | 0 | 0 | 0 | 0
O=C(c1ccncc1)N1CCC[C@@]2(CCN(Cc3cc(C(F)(F)F)cc(C(F)(F)F)c3)C2)C1 | - | 0 | - | 0 | 0
Cc1cc(C)n(-c2nc3c(c(=O)[nH]c(=O)n3C)n2CC(O)COc2ccc(Cl)cc2Cl)n1 (configuration not stated) | 0 | 3.5µM | ? | 0 | 0
Cn1c(SCC(=O)c2ccc3c(c2)OCO3)nnc1-c1ccccn1 | 0 | 0 | 0 | 0 | 0

Screens deposited in PubChem BioAssay by National Center for Advancing Translational Sciences (NCATS).
